# KDM5B inh = inhibitors of human KDM5B histone demethylase; Q9UGL1; KDM5B demethylase, FDH-coupled NADH fluorescence (FDH is formaldehyde dehydrogenase); Potency, µM (series often up to 57.7 µM), usual class: inhibitors; 220,000 tested, 2.6% active; active means well fitted inhibition curve with a large enough effect; further: 0% is about no effect; nearly all actives have a fitted effect of over 70% in size
#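 qHTS format, multiple compound concentrations. Buffer 50 mM HEPES pH 7.5/0.01% Tween-20; 200 nM KDM5BΔAP final; 10 min compound preincubation; substrate-mix levels 12.5 µM peptide, 25 µM α-KG, 0.25 mM NAD⁺; 30 min RT; ΔRFU.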
# * marks the source's active call; other numbers are inactive results; i = inactive. This is one part of a sample in which hits are shown more often than they occur. Potency means the concentration at half of the fitted maximal effect.
SMILES,KDM5B inh
CC(=O)N(C)CCc1noc(C2CN(C(=O)c3c(C)noc3C)C2)n1,i
O=C(Cc1c[nH]c2ncc(-c3cccnc3)cc12)Nc1ccc(C(F)(F)F)cc1,i
COc1ccc(N2CCCCS2(=O)=O)cc1S(=O)(=O)NCCc1ccccc1,i
COc1ccc(-c2cc(C(=O)NC3CC3)c3c(C4CCNC4)noc3n2)cc1 (configuration not stated),79.4µM*
CC(C)Oc1cccc2c1c(NC(=O)c1ccn(C)n1)nn2Cc1ccccc1,25.1µM*
CNc1ccc(C(=O)N2CCC(CCn3cccn3)CC2)cn1,22.4µM*
CCC(C)c1ccccc1NC(=O)COc1ncnc2ccc(Br)cc12 (configuration not stated),i
CCc1ccccc1NC(=O)C1c2ccccc2C(=O)N(CCOC)C12CCCC2 (configuration not stated),i
Fc1ccccc1-c1noc(NCCc2ccc(Cl)cc2)n1,i
CCCC(=O)N1CCCN(CC(=O)Nc2cccc(F)c2)CC1,i
Cc1cc(=O)oc2cc(OCC(=O)NC3CCCc4c3[nH]c3ccccc43)ccc12 (configuration not stated),15.8µM*
Cc1cccc(C)c1NC(=O)N1CCC(C(=O)c2ccc(F)cc2)CC1,i
c1ccc2nc(-n3nc(C4CCOC4)nc3C3CC3)cnc2c1 (configuration not stated),i
COc1ccc(OC)c(/C=C(\C#N)c2nc3ccccc3[nH]2)c1,i
Cc1cc(C)c(CNCc2ccco2)c(C)c1,i
CC(C)CN1C(=O)c2ccccc2C(C(=O)Nc2ccccn2)C12CCCC2 (configuration not stated),i
COc1cc(F)c(C(=O)N2C[C@@H](C(=O)O)[C@H](c3ccccc3)C2)c(F)c1,i
COC(=O)c1cc(C(=O)c2cc(F)ccc2O)cc(C(=O)OC)c1O,i
CSc1cccc(NC(=O)c2cc(Cl)ccc2F)c1,i
CCn1c(Cn2nnc(-c3ccccc3Cl)n2)nc2cc(S(=O)(=O)N3CCCCC3)ccc21,i
O=C(c1ccc(CCC2COc3ccccc3O2)cc1)N1CCCCC1 (configuration not stated),i
Cc1cccc(C(=O)Nc2cccc(-c3ccc4nncn4n3)c2)c1,i
COc1ccc(C(CC(=O)N(C)Cc2cnc3ccccn23)c2ccccc2)cc1 (configuration not stated),31.6µM*
Cc1nc(C)n(CCNS(=O)(=O)c2ccccc2)n1,i
Cc1nc2scc(CC(=O)NCc3ccco3)n2c(=O)c1-c1cc(C)n(-c2cc(F)ccc2F)n1,25.1µM*
SMILES,KDM5B inh
Cc1ccc(/C(O)=C2\C(=O)C(=O)N(CCCO)C2c2ccc(Cl)cc2)cc1 (configuration not stated),i
O=C1NC[C@H]2CN(Cc3cccc(OC(F)(F)F)c3)CCN12,i
COc1ccc(Nc2c(-c3cccc(O)c3)nc3cnccn23)cc1,i
O=C(CCc1nc2ccc(Cl)cc2[nH]1)N1CCc2nc3cc(-c4ccccc4)[nH]n3c(=O)c2C1,22.4µM*
COc1cccc(-c2ccnc(-c3nnc(C)n3C3CCCCC3)c2)c1,i
O=c1[nH]c(CSc2nnc(-c3ccccc3F)n2C2CC2)nc2ccc(Cl)cc12,i
CCOC(=O)c1c(C)[nH]c(C)c1S(=O)(=O)N(C)CC(=O)Nc1ccc(C(C)C)cc1,i
CC1CCN(CC(=O)N2CCN(S(=O)(=O)c3ccc(F)c(F)c3)CC2)CC1,i
COc1cccc(-c2noc(-c3nc(-c4ccc5c(c4)OCO5)no3)n2)c1OC,i
CCCC(C)N1CC2(CCN(C(=O)c3cnn4ccccc34)CC2)OC1=O (configuration not stated),28.2µM*
CN1[C@@H](CCC(=O)N2CCN(c3ccccn3)CC2)CNC(=O)[C@H]2NCC[C@H]21,35.5µM*
CNc1c(NC(=O)CC(=O)OC)c(=O)oc2ccccc12,i
Cc1ccc(C)c(S(=O)(=O)Nc2cccc(S(=O)(=O)C3CCCC3)c2)c1,i
CC(C)(C)NC(=O)c1cnn(-c2ccccc2)c1C1CCN(C(=O)OC(C)(C)C)CC1,i
CN(C)C[C@@H]1CN(C)C[C@H]1NC(=O)c1ccc(F)c(F)c1,i
O=C(NCCC1CCN(C(=O)Nc2cc(F)ccc2F)CC1)C1CCCC1,i
COCC1CN(C(=O)c2nccn2C)CC12CCNCC2 (configuration not stated),25.1µM*
Cc1ccc(-n2nnnc2SCc2ncc(-c3ccccc3)o2)c(C)c1,i
CCCc1c(C)nc(Nc2nc(C)c3cccc(OCC)c3n2)[nH]c1=O,i
O=C(CCn1ccn2nc3c(c2c1=O)CCCC3)Nc1ccc(F)cc1,i
CSc1nc(Nc2cccc(F)c2)c(C#N)c(-c2ccccc2)n1,i
Cn1cc(C(NC(=O)c2ccc3c(c2)ncn3CCO)C2CC(O)C2)cn1 (configuration not stated),i
Cc1c(Cl)cccc1NC(=O)CCNC(=O)c1cccs1,i
Cc1noc2c(-c3cn[nH]c3)cc(-c3ccc(F)cc3)nc12,i
COc1ccc(OC)c(/C=C(\C#N)C(=O)Nc2cccc(C(F)(F)F)c2)c1,i
SMILES,KDM5B inh
O=C(NCCc1ccccn1)c1cc2n(n1)CC(c1ccc(Br)cc1)OC2 (configuration not stated),i
O=C(NCc1ccc(F)cc1)C1CCN(c2nc3ccccc3o2)CC1,i
O=C(NCCC1=CCCCC1)C1CCN(C(=O)N2CC3CC(C2)[C@H]2CCCC(=O)N2C3)CC1 (some centres not stated),i
c1cc(-c2cc(-c3ccncc3)c3cncn3c2)c2[nH]ccc2c1,i
COc1ccc2c(C)c(CCC(=O)N3CCCC3)c(=O)oc2c1,i
O=C(c1ccccn1)N1CCC[C@H]1c1nc(-c2ccccc2)no1,i
O=C1OCCN1CCNc1ccc(-c2nc(-c3ccccc3F)no2)cn1,28.2µM*
CCCN1CCC(NC(=O)CC(F)(F)F)CC1,i
C=CCN1CCN(Cc2ccco2)CC1,i
Cc1ccc(-c2ccc3nnc(CNC(=O)c4cc(Cl)ccc4F)n3n2)cc1,28.2µM*
CC(NC(=O)c1ccc2c(c1)OCO2)C(=O)N1CCN(c2ccccn2)CC1 (configuration not stated),31.6µM*
COc1ccccc1CN1CCN(Cc2nc(-c3cccs3)no2)CC1,i
CN1CCc2c([nH]c3ccccc23)C12CCN(C(=O)c1ccc3ncccc3c1)CC2,i
CC1Nc2ccccc2NC2=C1C(=O)CC(C)(C)C2 (configuration not stated),i
CCC(NC(=O)c1ccc2nc(-c3ccc(F)cc3)cn2c1)c1ncc(C)[nH]1 (configuration not stated),25.1µM*
Cc1[nH]c(SCC(=O)NCCc2ccccc2)nc1Cc1ccccc1,i
N#CC(C(=O)CCC1CCCC1)C(=O)NCc1ccccc1 (configuration not stated),i
O=C(Nc1ccc(Cl)cc1)N1CCc2nc(-c3ccc(Cl)cc3)nc(-c3ccccc3)c2C1,i
O=C(NCC1CCCO1)c1cc(S(=O)(=O)N2CCOCC2)c(Cl)cc1Cl (configuration not stated),i
CCCN1C(=O)C2(C(=C(O)c3ccc(OCC)cc3)C(=O)C(=O)N2CCOC)c2ccccc21 (configuration not stated),i
O=C(NCC1CC1)c1ccc2c(c1)OCCN(c1ccccc1)C2,i
Cc1ccc(C2CCCN2Cc2nc(-c3cccs3)no2)cc1 (configuration not stated),i
CC(NC(=O)Cn1nc(-c2ccc(F)cc2)oc1=O)c1ccccc1 (configuration not stated),i

# Bioassay records deposited in PubChem BioAssay by National Center for Advancing Translational Sciences (NCATS).
